Screens: PubChem BioAssay, National Center for Advancing Translational Sciences (NCATS)
In the library only some 12% were active in any assay of this set; here they are far more common.
PI5P4K alpha inh – inhibitors of human PI5P4K alpha; PI5P4Kalpha enzyme, ADP-Glo luminescence, 60 min; active compounds read low; max response, %; hit rate 1.2% among 330,000; AID 652105; active = max response of -50% or lower; inconclusive = between -30% and -50%; inactive = -30% or higher; note: value at the top dose of about 77 µM
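ADP-Glo luminescence end-point after a 60 min room-temperature kinase reaction. PI5P4Kalpha and substrate in HEPES pH 7.4 buffer with EGTA, 0.1% CHAPS and 5% DMSO; ATP at 5 microM final.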
HP1b binding inh – blocks HP1-beta chromodomain binding to methylated histone tails; P83916; AlphaScreen HP1-beta / biotin-H3K9me3 peptide binding; Potency, µM (titrated, usually from 114 µM), most hits filed as inhibitors; hit rate 0.56% among 390,000; note: nearly all actives have a fitted effect of over 70% in size
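AlphaScreen: HP1-beta (50 nM) preformed 30 min with biotin-H3(1-18)K9me3 peptide (50 nM) in PBS pH 7.4, 0.01% Tween-20. Compound added for 30 min at RT, then streptavidin donor/nickel chelate acceptor beads (10 ug/mL) for 30 min.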
JMJD2A Tudor – inhibitors of human JMJD2A Tudor domain; O75164; AlphaScreen JMJD2A-Tudor / H3K4me3 peptide binding; Potency, µM (series often up to 114 µM), actives largely listed as inhibitors; hit rate 4.4% among 390,000; note: nearly all actives have a fitted effect of over 50% in size
G9a block – G9a (human) methyltransferase inhibition; Q96KQ7; G9a H3K9 monomethylation, AlphaScreen, 2 h; Potency, µM (series often up to 102 µM), hits mostly inhibitors; hit rate 8.8% among 350,000; note: nearly all actives have a fitted effect of over 75% in size
Target sequence (Q96KQ7 913-1193 limits assumed): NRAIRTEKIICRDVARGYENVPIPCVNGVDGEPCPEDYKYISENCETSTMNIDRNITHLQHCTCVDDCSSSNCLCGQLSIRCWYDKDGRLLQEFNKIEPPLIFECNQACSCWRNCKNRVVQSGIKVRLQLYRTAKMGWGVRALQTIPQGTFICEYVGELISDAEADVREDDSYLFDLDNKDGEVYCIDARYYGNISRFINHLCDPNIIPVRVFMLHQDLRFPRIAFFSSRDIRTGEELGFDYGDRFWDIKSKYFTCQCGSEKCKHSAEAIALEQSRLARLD
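Using a bead-based AlphaScreen, monomethylated H3K9 product from 2 h room-temperature reactions (G9a 20 nM, peptide 500 nM, SAM 20 uM) was detected with 0.5 ug/mL rabbit anti-H3K9me1 antibody.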
BAZ2B block – blocks human BAZ2B | Q9UIF8 | AlphaScreen BAZ2B-H3K14Ac peptide displacement | Potency, µM (highest dose often 114 µM), usual class: inhibitors | hit rate 4.4% among 360,000; note: nearly all actives have a fitted effect of over 60% in size
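In this displacement format the biotinylated H3(5-23) peptide acetylated at Lys14 serves as ligand at 50 nM, with BAZ2B at 50 nM in PBS pH 7.4 containing 0.01% Tween-20. Donor and acceptor beads are 10 ug/mL final.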
PLK1 PBD inh – blocks phosphopeptide binding to human PLK1 polo-box domain; hit rate 2.8% among 360,000; Potency, µM, hits mostly inhibitors; Plk1 PBD binding of FITC phosphopeptide, fluorescence polarization; P53350; note: series mostly up to about 57 µM; nearly all actives have a fitted effect of over 65% in size
A number is an active result; . = inactive; ? = inconclusive; / = no result given. Unless noted, calls come from the whole dose curve; as a rule, active = well fitted curve in the direction sought with a large enough effect; inconclusive = small, poorly fitted or top-dose-only effect, or another doubt; inactive = no such curve, though single readings can be large; an effect the other way counts as inactive or inconclusive.

SMILES | PI5P4K alpha inh | HP1b binding inh | JMJD2A Tudor | G9a block | BAZ2B block | PLK1 PBD inh
CC(C)NC(=O)N(C)C[C@H]1Oc2ccc(NS(=O)(=O)c3cn(C)cn3)cc2C(=O)N([C@H](C)CO)C[C@@H]1C | . | . | 40µM | / | / | .
CCOC(=O)C1(C)CCN1C(=O)c1ccc(OC)c(F)c1 (centres undefined) | . | / | / | / | / | .
Cc1ccc(C(=O)NN2C(=O)/C(=C/c3cn(C)c4ccccc34)SC2=S)cc1 | . | . | . | . | . | .
CCOc1ccc(CN(C)CC(=O)Nc2cccc(S(=O)(=O)N(C)c3ccccc3)c2)cc1 | . | ? | 22.4µM | 5.01µM | / | .
CCOC(=O)C1CCC/C1=N\NC(=O)CN(c1cc(OC)ccc1OC)S(=O)(=O)c1ccccc1 (centres undefined) | . | . | . | . | . | .
CCc1cc[n+](C2=C([O-])c3ccccc3C(=O)/C2=N\S(=O)(=O)c2cccs2)cc1 | ? | ? | 79µM | ? | ? | ?
O=C(CN1CCN(c2ccccc2)CC1)Nc1ccccc1Cl | . | . | . | . | ? | .
CCC(C)NC(=O)CSc1c2c(nc3ccccc13)CCCC2 (centres undefined) | . | . | . | . | . | 17µM
